Source: PubChem BioAssay AID624330 (Southern Research Specialized Biocontainment Screening …, 2012)
Out of some 340,000 compounds screened, about 2,100 (0.62%) were called active.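 Rule for the calls: active = first-screen hits whose inhibition reached a set limit at any dose in the follow-up dose series; inconclusive = inhibition above the set first-screen limit but never retested; inactive = the rest.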 A selection follows. Measured potencies and affinities stand elsewhere.

target: Rac GTPase-activating protein 1 (Homo sapiens) (UniProt Q9H0H5); test: blockers of MgcRacGAP-driven Rac1 GTP hydrolysis – biochemical, ADP Hunter fluorescence, primary and confirmatory, confirmation (AID 624330); details: MgcRacGAP-stimulated Rac1 GTP hydrolysis, at 30 µM, hits give high values, GST-tagged Rac1 F28L mutant substrate;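 note: fluorescence reports GDP produced by GAP-driven GTP hydrolysis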
Sequence (Q9H0H5 whole entry, looked up): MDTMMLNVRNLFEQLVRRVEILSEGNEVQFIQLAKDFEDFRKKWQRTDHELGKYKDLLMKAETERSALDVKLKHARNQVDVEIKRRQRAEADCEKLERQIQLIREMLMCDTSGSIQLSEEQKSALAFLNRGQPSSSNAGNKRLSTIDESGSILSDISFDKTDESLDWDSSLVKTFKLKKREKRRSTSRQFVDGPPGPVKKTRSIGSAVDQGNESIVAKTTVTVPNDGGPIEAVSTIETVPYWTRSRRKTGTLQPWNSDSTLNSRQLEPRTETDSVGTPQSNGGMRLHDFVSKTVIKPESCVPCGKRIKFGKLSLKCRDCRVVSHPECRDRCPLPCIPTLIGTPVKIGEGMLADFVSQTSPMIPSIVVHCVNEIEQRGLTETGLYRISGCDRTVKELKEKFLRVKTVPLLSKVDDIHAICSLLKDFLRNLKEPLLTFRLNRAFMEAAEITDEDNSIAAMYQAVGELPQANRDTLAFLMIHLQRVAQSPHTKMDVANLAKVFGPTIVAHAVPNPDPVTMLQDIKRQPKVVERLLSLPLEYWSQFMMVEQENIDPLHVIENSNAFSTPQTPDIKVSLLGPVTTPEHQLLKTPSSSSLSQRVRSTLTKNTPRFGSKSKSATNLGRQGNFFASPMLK

inhibition, inactive:
CC1=C(C)CS(=O)N(S(=O)(=O)c2ccccc2)C1 (stereo unspecified) 30.6%
O=S(=O)(c1ccccc1)N1CCN(S(=O)(=O)c2ccccc2)C1 3.12%
Cc1cccc(C(=O)NCC(c2ccc(F)cc2)N2CCOCC2)c1 (stereo unspecified) 3.85%
Cc1ccc(C)c(CSc2ncccc2C(=O)O)c1 9.95%
O=C(c1ccccc1)c1ccc2c(c1)OCCOCCOCCOCCO2 -8.09%
NC(=O)c1ccc2c(c1)OCCO2 -2.13%
O=C(Nc1cccnc1)c1cccc(NC(=O)c2ccco2)c1 11.1%
O=C(Nc1cccc(S(=O)(=O)Nc2ccccc2F)c1)c1ccco1 0.67%
N#Cc1cc([N+](=O)[O-])ccc1NCCCn1ccnc1 -2.38%
Cc1ccccc1-n1c(=O)c2ccccc2n2cnnc12 2.97%
Cn1c(=O)c2ccccc2n2c(CCl)nnc12 -0.09%
Cc1ccccc1-n1c(=O)c2ccccc2n2c(=O)[nH]nc12 3.11%
Cc1nnc2n(-c3ccccc3)c(=O)c3ccccc3n12 9.66%
CCCCCn1c(=O)c2ccccc2n2c(CCl)nnc12 1.94%
CCOCCCNC(=O)CCc1nnc2n(CCC(C)C)c(=O)c3ccccc3n12 7.91%
CN1CCN(C(=O)/C(=C/c2ccco2)NC(=O)c2ccccc2)CC1 3.42%
CC1CCCCN1C(=O)NC1CC(=O)N(c2ccc3c(c2)OCCO3)C1 (stereo unspecified) 4.77%
CCCOc1ccc(C(=O)ON=C2CCN(C)CC2)cc1 5.39%
Cc1ccc(-c2csc3ncnc(N4CCN(Cc5ccccc5)CC4)c23)cc1 4.03%
O=C(CN1C(=O)NC2(CCOc3ccccc32)C1=O)c1ccc[nH]1 (stereo unspecified) -0.33%
COc1ccccc1CNc1nc2nc(C)c(Cl)c(=O)n2[nH]1 3.76%
Cc1nc2sc(C(c3cccs3)N3CCN(C(=O)c4ccco4)CC3)c(O)n2n1 (stereo unspecified) 1.66%
CCc1cc(C(=O)Cc2ccccn2)c(O)cc1O -7.09%
CCc1cc(/C(Cc2ccccn2)=N\Nc2ccccc2)c(O)cc1O 5.83%
Cc1cc(O)c(C(=O)Cc2csc(C)n2)c(O)c1 1.16%
CCc1cc2c(=O)c(-c3cscn3)coc2cc1O -2.61%
CCc1cc(/C(Cc2ccc3ccccc3n2)=N\O)c(O)cc1O 22.8%
Cc1cc(O)cc(O)c1C(=O)Cc1cscn1 7.26%
CCOC(=O)N1CCC(=NNC(=O)NC2CCCCC2)CC1 -0.13%
Cn1c(=O)n(C)c2cc(/C=N/N=C3/NC(=O)C(CC(=O)O)S3)ccc21 (stereo unspecified) 11.1%
Nn1c(SCC(=O)NCC2CCCO2)nnc1-c1cc(Cl)ccc1Cl (stereo unspecified) 5.2%
COc1ccccc1OCC(=O)NNC(=O)CSC(=S)N1CCCC1 8.8%
CC(C)C(NC(=O)CNC(=O)OC(C)(C)C)C(=O)NCc1ccc(Cl)cc1 (stereo unspecified) 4.12%
CCOc1cccc(OCCOCCN2CCCC2)c1 25%
COc1ccc(OCCOCCN2CCOCC2)cc1 12.8%
COc1ccc(OCCOCCN2CCc3ccccc3C2)cc1 28.9%
CN1CCN(CCOc2ccc(Cc3ccccc3)cc2)CC1 10.6%
CCOc1ccc(OCCN2CCCCC2)cc1 19.4%
CCN1CCN(CCOCCOc2ccccc2)CC1 28.1%
c1ccc(OCCCCN2CCCCC2)cc1 12.9%
c1ccc(COc2ccc(OCCCN3CCCC3)cc2)cc1 15.1%
CC(Sc1nnc(-c2ccccc2F)n1C)C(=O)NC1CCCCC1 (stereo unspecified) 6.18%
CCOC(=O)c1c(C)sc(Sc2ccc(Cl)cc2[N+](=O)[O-])c1OC 4.34%
Cc1ccnc(SC2CC(=O)N(c3ccc(F)cc3)C2=O)n1 (stereo unspecified) 1.56%
C(=N\N=C\c1ccccn1)/c1ccccn1 3.13%
COc1ccc(CN(C)C(=O)[C@H](Cc2ccccc2)NC(=O)c2ccco2)c(OC)c1 0.3%
COCCCNC(=O)CC1C[C@H](C(=O)N2CCOCC2)[C@@]2(C)c3[nH]c4ccc(OC)cc4c3CCN2C1=O (stereo partly specified) 8.55%
Cc1ccccc1N(CC(=O)N/N=C/c1cc(Br)c(C)o1)S(C)(=O)=O 4.93%
O=S(=O)(NCCN1CCOCC1)c1ccc2c(c1)OCCO2 3.86%
C/C(=N\NC(=O)C1(C)CC1(Br)Br)c1cccc(NC(=O)c2ccc(C)o2)c1 (stereo unspecified) 5.18%
O=C(C1=NN[C@@H]2C(=O)N(Cc3ccccc3)C(=O)[C@H]12)c1ccc([N+](=O)[O-])cc1 14.7%
COc1ccc(/C=C2\SC(N3CCc4ccccc4C3)=NC2=O)cc1OC 10.4%
O=C(CCC(=O)c1cccs1)NCC(c1ccc(F)cc1)N1CCOCC1 (stereo unspecified) 4.84%
Cc1cccc(N2CCN(C(=O)c3ccc4c(c3)c(C)c(C)n4C)CC2C)c1 (stereo unspecified) -37%
Cc1cc(C)n(CC(=O)N2c3ccccc3Sc3ccccc32)n1 4.56%
Cc1nn(CC(O)CN2c3ccccc3Sc3ccccc32)c(C)c1Br (stereo unspecified) 7.34%
COc1ccccc1NCc1ccc([N+](=O)[O-])s1 15.3%
COc1ccc(NCc2ccc([N+](=O)[O-])s2)cc1 23.5%
COC(=O)c1ccc(Sc2ccc(C)cc2)c(N)c1 9.92%
Cc1ccc(Sc2ccc(N)cc2C#N)cc1 4.36%
Nc1ccc(C(=O)OCCc2ccccc2)cc1 6.65%
NC(=S)c1ccc(OCCCc2ccccc2)cc1 8.89%
CC(=O)NC(Cc1ccc(C(C)C)cc1)C(=O)NC1CCN(c2nc(C)cc(C)n2)CC1 (stereo unspecified) 7.86%
CC(c1ccc2ccccc2c1)c1ccccc1C(=O)O (stereo unspecified) 5.25%
N#C/C(=C/c1ccc(N2CCOCC2)o1)c1ccc(Cl)cc1 41.4%
N#C/C(=C/c1ccc(N2CCCCCC2)o1)c1ccc(Cl)cc1 38.4%
N#C/C(=C/c1ccc(N2CCOCC2)o1)c1ccc(Br)cc1 27%
N#C/C(=C\c1ccc(N2CCOCC2)cc1)c1ccccc1 -4.89%
CCN(CC)c1ccc(C=C2C(=O)OC3(CCCCC3)OC2=O)cc1 4.11%
O=C1c2cccc3cccc(c23)C(=O)N1Cc1ccco1 6.44%
CN(C)c1ccc(C=C2SC(=S)N(Cc3ccco3)C2=O)cc1 9.1%
O=C1c2ccccc2C(=O)N1Cc1ccco1 8.18%
COC(=O)C1=C(C)N(Cc2ccco2)C(=O)/C1=C\c1ccc(N(C)C)cc1 1.57%
CCN(CC)c1ccc(C=C2C(=O)OC3(CCCC3)OC2=O)cc1 14.2%
COCCNC(=S)N/N=C/c1c2ccccc2cc2ccccc12 6.58%
COc1ccccc1CC(=O)Nc1ccc2c(C)cc(=O)oc2c1 4.86%
COC(=O)C(CC(C)C)NC(=O)c1cccs1 (stereo unspecified) 0.95%
COc1ccc(N=C2S/C(=C\c3cccs3)C(=O)N2CC(C)C)cc1 12.5%
O=C(CN1CCN(Cc2cccc(C(F)(F)F)c2)CC1)NCC(=O)Nc1ccc(F)c(F)c1F 3.75%
CC(C(=O)Nc1ccc(F)c(F)c1F)N1CCCCCC1 (stereo unspecified) 9.76%
O=C(CN1CCCCC1)NCC(=O)Nc1ccc(F)c(F)c1F -2.94%
CC(C(=O)NCC(=O)Nc1ccc(F)c(F)c1F)N1CCN(Cc2ccc(C#N)cc2)CC1 (stereo unspecified) -0.12%
COc1ccc(N(CC(C)C)S(=O)(=O)c2nnc(NC(=O)CC(C)C)s2)cc1 2.69%
CC(=O)Nc1cc(-c2ccccc2)nn1Cc1ccc(Cl)cc1 -1.04%
[O-]/[N+](=N\Nc1ccc(Cl)cc1)c1ccccc1 9.79%
CN1C=C/C(=C\c2cc[n+](C)c3ccccc23)c2ccccc21 -0.62%
CC[n+]1cc(C)ccc1/C=C/c1ccc(N(C)C)cc1 7.19%
CC[n+]1ccccc1/C=C/c1ccc(N(C)C)cc1 10.2%
CN(C)c1ccc(C=Cc2ccnc3c(O)cccc23)cc1 8.47%
CN1/C(=C/c2cc[n+](C)c3ccccc23)C=Cc2ccccc21 31.4%
CN(C)c1ccc(/C=C/c2cc[n+](C)cc2)cc1 22.9%
Fc1ccc(C2CC(c3ccco3)n3ncnc3N2)cc1 (stereo unspecified) -3.61%
Cc1cc(C(=O)Nc2sccc2C(N)=O)c(C)o1 2.82%
CCc1ccc2oc(C(=O)Nc3cccnc3)c(C)c2c1 3.43%
COc1ccc(NC(=O)NC(C)c2ccccc2)cc1 (stereo unspecified) 7.88%
CN1CCN(c2nc3ccccn3c(=O)c2/C=C(\C#N)S(=O)(=O)c2ccccc2)CC1 10.8%
O=C(CCN1C(=O)C2C3CC(C(Br)C3Br)C2C1=O)OCC(=O)c1ccccc1 (stereo unspecified) 7.46%
O=C(CNS(=O)(=O)c1ccc(Cl)cc1)NC1CCCCC1 -0.07%
Cc1cc(C(=O)NCc2ccc(F)cc2)n(-c2ccccc2)n1 12.3%
COc1ccc(CN2CCN(CCCc3ccccc3)C(CCO)C2)c(OC)c1 (stereo unspecified) 3.22%
COc1cccc(N2CCN(Cc3ncc(-c4ccccc4)o3)CC2)c1 7.37%
